Active and inactive are the calls of the source.
Experiments:
[1] = target: Albumin (Bos taurus) (UniProt P02769); test: compounds binding labelled BSA control protein – biochemical, small-molecule microarray, Alexa647 label, 635/667 nm fluorescence, artefact control for SMM control protein annotation, profiling panel (AID 1118); conditions: BSA-A647 binding, fluorescence 635 nm, higher = more signal;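 note: score merges 667 nm emission intensity and signal-to-noise per printed compound spot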
[2] = probe aXIP binding to arrayed compounds – biochemical, NeuroSMM set, 635/667 nm fluorescence, primary screen (AID 1119); conditions: small-molecule microarray, higher = more signal, called active from +8 up or from −8 down;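 note: probe is the protein aXip251-270 applied at 1 µg/mL to compound-printed slides; binding of probe to printed compounds measured as 667 nm fluorescence plus signal to noise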
[3] = probe aNOTCH3 binding on compound microarray – biochemical, small-molecule microarray, 635/667 nm fluorescence, primary screen (AID 1120); conditions: higher = more signal;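 note: probe is a biotin-tagged antibody raised against NOTCH3 rather than NOTCH3 protein; score merges spot fluorescence near 667 nm with spot signal to noise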
[4] = probe aNOTCH2 binding on compound microarray – biochemical, small-molecule microarray, 635/667 nm fluorescence, primary screen (AID 1121); conditions: higher = more signal;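 note: score merges feature fluorescence read at 667 nm with its signal to noise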
[5] = target: Carbonic anhydrase 2 (Homo sapiens) (UniProt P00918); test: compounds binding carbonic anhydrase 2 – biochemical, small-molecule microarray, Alexa647-labelled CAII, profiling panel (AID 1122); conditions: CAII-A647 binding fluorescence, higher = more signal
[6] = COS7 lysate on small-molecule microarray, probe aHis, 635 nm (AID 1123); conditions: COS7 cell lysate, fluorescence, higher = more signal;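 note: z-score combines 667nm fluorescence intensity with signal-to-noise per printed compound spot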
[7] = probe aLAP1 signal on lysate-treated microarray – cell lysate, small-molecule microarray, COS7 lysate, primary screen (AID 1124); conditions: probe aLAP1, fluorescence, higher = more signal;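 note: lysate comes from COS7 cells expressing LAP1 and is applied at 0.3 µg/mL; score merges spot fluorescence near 667 nm with signal-to-noise over triplicate slides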
[8] = test system: Sam68 (KHDRBS1); test: compounds binding KHDRBS1 protein – biochemical, small-molecule microarray, 635 nm fluorescence, primary screen (AID 1125); conditions: higher = more signal;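 note: score merges 667 nm channel intensity with signal to noise over triplicate slides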
[9] = test system: Chordin-like protein 2 (CHRDL2); test: compounds binding chordin-like 2 – biochemical, small-molecule microarray, 635 nm fluorescence, primary screen (AID 1126); conditions: fluorescence 635 nm, higher = more signal;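 note: printed compound slides probed with Chrdl2 protein at 4 µg/mL for 1 h at 4 C; score merges 667 nm emission intensity with signal to noise over three replicate slides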
[10] = target: Concanavalin-A (Canavalia ensiformis) (UniProt P02866); test: compounds binding concanavalin A lectin – biochemical, small-molecule microarray, Alexa647 label, 635 nm, artefact control for SMM control protein annotation, primary screen (AID 1127); conditions: ConA-A647 binding fluorescence, higher = more signal;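 note: z combines 667 nm emission intensity with signal-to-noise across three replicate slides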
Chain of Concanavalin-A (Canavalia ensiformis) (P02866 whole entry, looked up): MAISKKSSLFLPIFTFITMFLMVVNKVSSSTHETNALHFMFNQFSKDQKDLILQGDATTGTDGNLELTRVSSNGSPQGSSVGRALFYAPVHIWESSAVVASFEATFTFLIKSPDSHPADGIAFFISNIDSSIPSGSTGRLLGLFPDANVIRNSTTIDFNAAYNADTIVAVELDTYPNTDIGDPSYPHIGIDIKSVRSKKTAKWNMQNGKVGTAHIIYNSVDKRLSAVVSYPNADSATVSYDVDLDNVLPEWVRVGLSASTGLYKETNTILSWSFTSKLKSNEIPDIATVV

[11] = compounds binding Alexa647 anti-His antibody – biochemical, small-molecule microarray, 635 nm fluorescence, artefact control for SMM control protein annotation, primary screen (AID 1128); conditions: higher = more signal;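 note: score merges feature fluorescence with signal-to-noise for each printed compound spot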
[12] = test system: Human papillomavirus type 1a E7 protein (residues 1-88); test: HPV1a E7 small-molecule binders, primary screen, biochemical, small-molecule microarray, residues 1-88, 635 nm (AID 1129); conditions: small-molecule microarray binding, fluorescence 635 nm; higher = more signal
[13] = target: Focal adhesion kinase 1 (Homo sapiens) (UniProt Q05397); test: PTK2 protein binding on printed compound slides – biochemical, small-molecule microarray, 635/667 nm fluorescence, BSA, DTT, primary screen (AID 1130); conditions: 635 nm fluorescence, higher = more signal;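 note: composite of spot emission at 667 nm and signal to noise over triplicate slides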
Chain of Focal adhesion kinase 1 (Homo sapiens) (Q05397 whole entry, looked up): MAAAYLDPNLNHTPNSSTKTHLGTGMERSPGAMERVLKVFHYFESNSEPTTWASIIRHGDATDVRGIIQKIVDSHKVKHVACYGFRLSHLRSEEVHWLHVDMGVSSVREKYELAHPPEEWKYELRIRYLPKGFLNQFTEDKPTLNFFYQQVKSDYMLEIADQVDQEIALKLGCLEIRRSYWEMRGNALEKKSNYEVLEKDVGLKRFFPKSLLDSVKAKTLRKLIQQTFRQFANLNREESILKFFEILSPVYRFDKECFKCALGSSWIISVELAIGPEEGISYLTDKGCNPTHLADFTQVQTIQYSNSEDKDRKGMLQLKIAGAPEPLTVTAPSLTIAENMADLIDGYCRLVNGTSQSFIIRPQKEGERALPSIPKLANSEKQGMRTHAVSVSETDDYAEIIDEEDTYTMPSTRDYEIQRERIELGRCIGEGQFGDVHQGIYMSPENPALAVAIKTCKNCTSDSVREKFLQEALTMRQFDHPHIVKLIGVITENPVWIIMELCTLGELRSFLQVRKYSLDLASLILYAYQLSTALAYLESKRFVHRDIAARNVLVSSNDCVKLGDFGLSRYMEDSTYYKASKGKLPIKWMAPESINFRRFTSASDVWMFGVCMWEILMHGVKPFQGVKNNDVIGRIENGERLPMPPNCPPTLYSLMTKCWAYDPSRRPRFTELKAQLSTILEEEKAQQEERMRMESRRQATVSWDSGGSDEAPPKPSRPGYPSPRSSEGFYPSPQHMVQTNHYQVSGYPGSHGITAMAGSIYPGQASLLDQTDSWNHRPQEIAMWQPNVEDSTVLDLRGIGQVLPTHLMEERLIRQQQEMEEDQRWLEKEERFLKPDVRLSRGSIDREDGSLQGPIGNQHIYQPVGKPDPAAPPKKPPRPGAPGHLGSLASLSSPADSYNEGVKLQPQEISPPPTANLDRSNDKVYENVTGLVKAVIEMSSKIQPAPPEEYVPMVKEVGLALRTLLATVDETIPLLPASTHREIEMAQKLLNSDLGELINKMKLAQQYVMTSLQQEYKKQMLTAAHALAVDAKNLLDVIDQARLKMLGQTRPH

[14] = test system: Fibrinogen (Alexa647-labelled); test: Alexa647-fibrinogen binding to printed small molecules – biochemical, small-molecule microarray, 635/667 nm fluorescence, artefact control for SMM control-protein annotation, profiling panel (AID 1131); conditions: fibrinogen-A647 binding fluorescence, higher = more signal;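 note: z-score merges 667 nm fluorescence with per-spot signal-to-noise over triplicate slides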
[15] = target: Follistatin (Homo sapiens) (UniProt P19883); test: FST protein binding to printed compounds – biochemical, small-molecule microarray, 635/667 nm fluorescence, primary screen (AID 1132); conditions: 635 nm fluorescence, higher = more signal
Chain of Follistatin (Homo sapiens) (P19883 whole entry, looked up): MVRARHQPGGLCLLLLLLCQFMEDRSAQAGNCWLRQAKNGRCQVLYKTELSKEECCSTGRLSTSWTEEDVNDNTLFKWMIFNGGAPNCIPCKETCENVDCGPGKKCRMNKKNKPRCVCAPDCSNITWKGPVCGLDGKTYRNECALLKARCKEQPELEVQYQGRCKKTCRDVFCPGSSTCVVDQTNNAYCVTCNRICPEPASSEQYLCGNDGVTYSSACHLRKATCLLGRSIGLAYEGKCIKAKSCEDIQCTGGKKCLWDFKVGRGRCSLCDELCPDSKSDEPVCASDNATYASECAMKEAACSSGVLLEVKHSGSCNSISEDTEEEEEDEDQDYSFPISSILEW

[16] = target: Fibroblast growth factor 2 (Homo sapiens) (UniProt P09038); test: basic fibroblast growth factor binding to printed compounds – biochemical, small-molecule microarray, 635/667 nm fluorescence, primary screen (AID 1133); conditions: FGF2, fluorescence 635/667, higher = more signal
Chain of Fibroblast growth factor 2 (Homo sapiens) (P09038 whole entry, looked up): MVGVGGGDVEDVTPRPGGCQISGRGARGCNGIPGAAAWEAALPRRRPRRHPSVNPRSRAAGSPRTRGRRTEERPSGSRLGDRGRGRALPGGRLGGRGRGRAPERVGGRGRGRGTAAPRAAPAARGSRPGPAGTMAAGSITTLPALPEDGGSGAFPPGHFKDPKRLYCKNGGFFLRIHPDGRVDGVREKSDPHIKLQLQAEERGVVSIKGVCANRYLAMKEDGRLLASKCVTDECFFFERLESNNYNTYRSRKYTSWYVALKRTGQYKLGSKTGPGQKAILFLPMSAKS

[17] = JC-1 mitochondrial potential readout, lung cancer cells – cell-based, A549, JC-1 fluorescence, basal, 24 h, 100 nL, profiling panel (AID 1138); conditions: higher = more signal;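 note: A549 lung adenocarcinoma cells under basal conditions with no added stimulus; test concentration not given here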
[18] = test system: Lefty1; test: Lefty1 protein binding to printed compounds – biochemical, small-molecule microarray, 635/667 nm fluorescence, primary screen (AID 1139); conditions: fluorescence 635/667, higher = more signal
[19] = test system: wheat germ agglutinin (Triticum aestivum), Alexa647-labelled; test: Alexa647-WGA lectin binding to printed small molecules – biochemical, small-molecule microarray, 635/667 nm fluorescence, artefact control for SMM control-protein annotation, profiling panel (AID 1140); conditions: WGA-A647 binding, 635 nm fluorescence, higher = more signal;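 note: score merges 667 nm feature emission with signal to noise over triplicate slides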
[20] = target: Luciferin 4-monooxygenase (Photinus pyralis) (UniProt P08659); test: inhibition of purified Photinus pyralis luciferase – biochemical, luminescence, purified enzyme, 2006 set, primary screen (AID 1141); conditions: purified firefly luciferase, SteadyGlo luminescence, 30 min; higher = more signal, called active from +8 up or from −8 down;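 note: cell-free assay with purified firefly luciferase at 100 ng per well in PBS; test concentration not given here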
Chain of Luciferin 4-monooxygenase (Photinus pyralis) (P08659 whole entry, looked up): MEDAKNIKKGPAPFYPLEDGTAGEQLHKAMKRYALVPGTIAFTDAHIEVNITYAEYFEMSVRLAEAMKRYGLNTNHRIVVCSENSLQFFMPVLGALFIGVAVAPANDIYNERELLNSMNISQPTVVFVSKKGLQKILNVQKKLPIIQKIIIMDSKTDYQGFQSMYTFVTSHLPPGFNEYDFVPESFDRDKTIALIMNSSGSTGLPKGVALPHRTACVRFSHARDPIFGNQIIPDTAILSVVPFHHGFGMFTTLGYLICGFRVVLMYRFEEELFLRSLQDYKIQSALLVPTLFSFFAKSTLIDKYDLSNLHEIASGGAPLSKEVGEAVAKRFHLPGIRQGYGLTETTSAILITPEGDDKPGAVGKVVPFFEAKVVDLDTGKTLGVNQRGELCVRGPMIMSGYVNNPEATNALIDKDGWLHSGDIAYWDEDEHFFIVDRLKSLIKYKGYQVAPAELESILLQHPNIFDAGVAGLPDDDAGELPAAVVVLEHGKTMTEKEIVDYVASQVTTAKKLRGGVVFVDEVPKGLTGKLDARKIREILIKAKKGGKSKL

Chain of Albumin (Bos taurus) (P02769 whole entry, looked up): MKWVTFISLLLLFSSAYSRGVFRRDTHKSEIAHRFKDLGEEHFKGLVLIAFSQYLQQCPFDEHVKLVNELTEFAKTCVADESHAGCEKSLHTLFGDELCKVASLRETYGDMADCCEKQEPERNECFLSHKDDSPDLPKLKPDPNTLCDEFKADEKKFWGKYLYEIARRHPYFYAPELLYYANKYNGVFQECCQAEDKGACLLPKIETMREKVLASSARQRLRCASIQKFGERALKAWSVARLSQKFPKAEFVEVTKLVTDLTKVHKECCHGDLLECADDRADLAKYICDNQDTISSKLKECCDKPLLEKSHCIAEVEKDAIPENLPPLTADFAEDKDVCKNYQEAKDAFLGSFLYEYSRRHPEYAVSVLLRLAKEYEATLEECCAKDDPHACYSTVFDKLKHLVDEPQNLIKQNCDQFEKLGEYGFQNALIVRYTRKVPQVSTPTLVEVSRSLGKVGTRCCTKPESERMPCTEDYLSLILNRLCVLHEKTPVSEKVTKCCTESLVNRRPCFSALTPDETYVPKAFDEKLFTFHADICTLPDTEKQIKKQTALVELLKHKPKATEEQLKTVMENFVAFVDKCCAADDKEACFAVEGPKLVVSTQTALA

| Structure (SMILES) | composite z-score [1] | composite Z-score [2] | composite z-score [3] | composite z-score [4] | composite z-score [5] | composite z-score [6] | composite z-score [7] | composite z-score [8] | composite z-score [9] | composite z-score [10] | composite z-score [11] | composite z-score [12] | composite z-score [13] | composite z-score [14] | composite z-score [15] | composite z-score [16] | z-score [17] | composite z-score [18] | composite z-score [19] | z-score [20] |
| --- | --- | --- | --- | --- | --- | --- | --- | --- | --- | --- | --- | --- | --- | --- | --- | --- | --- | --- | --- | --- |
| COC(=O)C1=CC(CCCO)=CC(C2CC2)N(C)C=C1C(=O)OC (stereo not given) | 1.04 | 0.856 (inactive) | -0.0108 | -0.0668 | 0.97 | 1.09 | 0.687 | 0.0065 | -0.761 | 0.0472 | -0.153 | -0.308 | 0.623 | -0.828 | -0.157 | -0.539 | 0.511 | -0.285 | 1.26 | 0.727 (inactive) |
| O=C1C2C=CC(C(O)c3ccccc3)N(Nc3ccccc3F)C2C(=O)N1c1ccccc1 (stereo not given) | 0.571 | -0.158 (inactive) | -0.0879 | -0.126 | 0.811 | 0.737 | 0.34 | 0.246 | 0.18 | 0.532 | 0.513 | 0.506 | 0.0669 | 0.168 | -0.0118 | -0.248 | 0.462 | 0.347 | 0.0842 | 0.541 (inactive) |
| O=C1N(Cc2ccccc2)c2ccccc2[C@@H]2OC(c3ccc(OCCCO)cc3)=N[C@]12Cc1ccccc1 | -0.34 | -0.296 (inactive) | -0.0362 | -0.0146 | 0.607 | 2.23 | -0.327 | 1.3 | 0.29 | 1.11 | 0.205 | 1.24 | 0.623 | 0.787 | 1.12 | 1.12 | -1.31 | 0.183 | 0.849 | -3.86 (inactive) |
| C=CCC(OC(C)=O)[C@@H]1[C@@H](N(Cc2cc3ccccc3o2)C(=O)Cc2ccc(F)cc2)c2cc(OCCCO)ccc2N1C(=O)c1ccc2ccccc2c1 (stereo not given in full) | -0.379 | 0.749 (inactive) | -0.118 | -0.0904 | 0.31 | -0.234 | 0.0099 | -0.741 | -0.173 | -0.679 | -0.232 | -0.835 | -0.167 | -1.03 | 0.722 | -0.143 | 1.08 | 0.777 | 0.181 | -0.514 (inactive) |
| COCCOC(=O)N1C(=O)[C@@]2(c3cc(C#Cc4ccc(OC)cc4)ccc31)[C@H](C(=O)Nc1nc3ccccc3s1)[C@H]1C(=O)O[C@H](c3ccccc3)[C@H](c3ccccc3)N1[C@@H]2c1ccc(O)cc1 | 0.374 | 0.364 (inactive) | 0.214 | -0.118 | -0.111 | 1.91 | 0.171 | 1.33 | 0.576 | 1.16 | -0.0507 | 1.13 | 0.0931 | 0.965 | 1.29 | 1.09 | -2.26 | 1.18 | 0.927 | -0.0504 (inactive) |
| O=C(NCCCCCNC(=O)/C(Cc1ccccc1)=N/O)OCc1ccccc1 | -0.0396 | -0.136 (inactive) | -0.165 | -0.195 | -0.162 | -0.564 | 0.148 | -0.0603 | 0.366 | -0.485 | 0.0971 | 0.0944 | 0.433 | 0.106 | 0.27 | 0.003 | 0.552 | 0.289 | -0.0398 | 0.209 (inactive) |
| C=CCC(OC(C)=O)[C@@H]1[C@@H](N(Cc2ccc(-c3ccccc3)cc2)C(=O)Cc2ccc(F)cc2)c2cc(OCCCO)ccc2N1C(=O)Cc1ccc(OC)cc1 (stereo not given in full) | -0.0495 | -0.101 (inactive) | -0.0817 | -0.141 | 0.207 | 0.377 | 0.0514 | -0.274 | -0.0031 | 0.774 | -0.148 | -0.212 | 0.328 | 0.397 | 0.508 | -0.472 | 0.626 | -0.0463 | 0.687 | -0.51 (inactive) |
| CCCCC(=C=CC[C@@H](O)c1ccccc1OCCO)C[C@@H](O)COCc1ccccc1 | 0.338 | -0.0202 (inactive) | -0.281 | -0.148 | 0.47 | 1.95 | 0.207 | 0.471 | -0.893 | -0.525 | 0.0168 | -0.399 | 0.577 | 0.479 | 0.271 | 0.668 | 0.995 | 0.0842 | 0.0771 | -2.59 (inactive) |
| COC1OC[C@]2(C)[C@H]3C4=C(CN2C(=O)OC(C)(C)C)[C@H](C)C(CO)C(CO)C4CC[C@@H]13 (stereo not given in full) | 1.1 | 0.0112 (inactive) | 0.239 | 0.35 | 0.805 | 2.88 | 0.875 | 1.31 | -0.675 | 1.17 | 2.1 | 1.24 | 1.14 | 0.998 | 1.05 | -0.636 | 2.03 | -0.664 | 1.41 | 0.0207 (inactive) |
| O=C1O[C@H](c2ccccc2)[C@H](c2ccccc2)N2[C@H]1[C@@H](C(=O)Nc1nc3ccccc3s1)[C@]1(C(=O)Nc3ccccc31)[C@H]2c1ccc(OCCO)cc1 | 0.471 | -0.393 (inactive) | 0.23 | -0.0895 | 0.546 | 0.823 | 0.328 | 1.3 | 0.608 | 1.12 | 1.55 | 1.19 | 0.522 | 1.01 | 1.45 | 1.18 | -2.15 | 1.2 | -0.0258 | -4.2 (inactive) |
| [N-]=[N+]=NCc1ccccc1[C@H]1OC(c2ccc(OCCCO)cc2)=N[C@@]1(CCS(=O)(=O)c1ccccc1)C(=O)N1CCCCC1 | 1.05 | 0.32 (inactive) | 0.268 | 0.0562 | 0.753 | 2.83 | 0.512 | 1.31 | -0.565 | 1.2 | 2.98 | 1.23 | 1.12 | 1.02 | 1.1 | 0.227 | -1.16 | 0.53 | 1.44 | -0.844 (inactive) |

Source: PubChem BioAssay
